ERa SRC1 pot: enhancers of ERα–SRC-1 coactivator binding, primary screen, biochemical, TR-FRET, ERα LBD, low estradiol. AID 639, 2007. actives 1.3% (n = 86,000). Estrogen receptor (Homo sapiens), P03372. coactivator binding (% of control), % at 25.6 µM. TR-FRET ERalpha-LBD/SRC-Cy5 coactivator binding, 2 h; 100 = basal binding, no effect; in the data active = activity above about 200%;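 also: binding measured in presence of low estradiol as agonist stimulus; 0% = peptide alone without receptor and 100% = receptor with peptide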
Target sequence (P03372 whole entry, looked up, the tested form may be a part): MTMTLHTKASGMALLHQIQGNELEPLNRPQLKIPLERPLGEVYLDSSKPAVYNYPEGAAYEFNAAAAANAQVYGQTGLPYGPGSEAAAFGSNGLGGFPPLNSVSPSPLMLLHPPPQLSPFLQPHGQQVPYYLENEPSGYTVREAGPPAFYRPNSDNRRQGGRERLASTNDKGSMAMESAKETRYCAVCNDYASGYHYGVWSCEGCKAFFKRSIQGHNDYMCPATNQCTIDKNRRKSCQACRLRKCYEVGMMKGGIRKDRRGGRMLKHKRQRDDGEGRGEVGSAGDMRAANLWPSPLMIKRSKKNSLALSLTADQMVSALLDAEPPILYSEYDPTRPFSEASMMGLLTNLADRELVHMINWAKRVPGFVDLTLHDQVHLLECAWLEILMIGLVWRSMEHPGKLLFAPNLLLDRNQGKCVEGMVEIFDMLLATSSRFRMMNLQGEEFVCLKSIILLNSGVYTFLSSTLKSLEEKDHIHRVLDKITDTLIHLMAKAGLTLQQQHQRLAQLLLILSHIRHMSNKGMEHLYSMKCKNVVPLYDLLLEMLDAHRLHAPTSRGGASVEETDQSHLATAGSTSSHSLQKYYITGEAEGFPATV
ERb coact inh: inhibitors of ERβ-SRC1 coactivator interaction, primary screen, biochemical, TR-FRET, ERβ LBD, SRC-1 peptide; actives 1.3% (n = 86,000); inhibition, % at 25.6 µM; TR-FRET ER-beta LBD / SRC1-Cy5 peptide binding; receptor agonist-loaded with 1 µM estradiol; Estrogen receptor beta (Homo sapiens), Q92731;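 active = compounds whose percent inhibition of the receptor-coactivator binding signal exceeds about 50% in the single-dose screen, limit read from the data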;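 also: 0% = receptor plus peptide wells without compound and 100% = peptide-only wells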
FAK blocker: FAK kinase inhibitors, primary screen, biochemical; Focal adhesion kinase 1 (Homo sapiens), Q05397; biochemical FAK kinase activity assay; inhibition, %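 (tested at 7 µM)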; actives 0.84% (n = 97,000); AID 727, 2007; in the data active = inhibition above about 19%;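 also: 0% = DMSO and 100% = reference compound high control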
Mac1 fbg enh: enhancers of CD11b/CD18 adhesion to fibrinogen, primary screen, K562 cells, luminescence | Integrin beta-2 (Homo sapiens) + Integrin alpha-M (Homo sapiens), P05107+P11215 | ATPlite luminescence | activation, % at 10 µM | actives 0.07% (n = 93,000) | AID 1499, 2009;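 active = 10 µM primary screen giving 50% or more activity, confirmed by 40% or more on retest at that dose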
Mac1 fbg inh: inhibitors of CD11b/CD18 adhesion to fibrinogen, primary screen, K562 cells, luminescence. Integrin beta-2 (Homo sapiens) + Integrin alpha-M (Homo sapiens), P05107+P11215. ATPlite luminescence; Mn2+ added to activate the integrin. inhibition, % at 10 µM. actives 0.54% (n = 93,000). AID 1497, 2009;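 active = primary inhibition of 50% or more at 10 µM, then 40% or more on retest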
ERa SRC1 inh: ERα–SRC-1 coactivator interaction inhibitors, primary screen, biochemical, TR-FRET, ERα LBD, estradiol-bound; TR-FRET ER-alpha LBD / SRC-1 peptide; AID 629, 2007; actives 1.7% (n = 86,000); Estrogen receptor (Homo sapiens), P03372; inhibition, % at 25.6 µM; in the data active = inhibition above about 50%;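 also: 0% = receptor plus peptide control and 100% = peptide only without receptor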
An asterisk follows results filed as active; · = not tested or not shown; [ ] = dose if it differs, or a comment. Rows were chosen to be rich in hits. Some 3.5% of all compounds tested hit in one or more screens of this group.

SMILES | ERa SRC1 pot | ERb coact inh | FAK blocker | Mac1 fbg enh | Mac1 fbg inh | ERa SRC1 inh
COc1cc(C(c2sc3nc(C)nn3c2O)N2CCN(c3ccccc3)CC2)cc(OC)c1OC (stereo not given) | 106.7 | -6.5 | · | · | · | 83.2*[fluorescence artefact?]
Cc1ccc(C(c2sc3nc(C)nn3c2O)N2CCN(c3ccccc3F)CC2)cc1 (stereo not given) | 107.2 | 72.0*[fluorescence artefact?] | 3.0 | -0.3 | -16.3 | -1.6
Cc1nc2n(n1)C(c1ccccc1)C1=C(CC(c3ccco3)CC1=O)N2 (stereo not given) | 128.6 | -0.4 | 12.1 | 0.7 | 21.7 | -0.6
O=C1c2ccccc2C(=O)c2c1cccc2N1CCOCC1 | · | · | 5.0 | -2.4 | -5.6 | ·
c1ccc(-c2nc3c4ccccc4nc(N4CCN(c5ccccn5)CC4)n3n2)cc1 | 214.6*[fluorescence artefact?] | -1.1 | · | · | · | 15.5
Cc1csc2ncc(C(=O)Nc3ccccc3F)c(=O)n12 | 137.2 | 21.1 | · | -1.6 | -14.0 | 29.0
c1ccc(-n2ncc3c(N4CCN(c5ccccn5)CC4)nc(N4CCOCC4)nc32)cc1 | 220.0*[fluorescence artefact?] | 7.3 | · | -2.6 | -22.1 | 18.5
Cc1ccc2nc(NC(=O)c3cc(-c4ccco4)nc4ccccc34)sc2c1 | · | · | · | 46.2 | 42.3 | ·
COC(=O)c1ccc2c(=O)n(CCCCCC(=O)NCc3ccccc3)c(=O)[nH]c2c1 | 72.3 | 52.4*[fluorescence artefact?] | 3.8 | 31.5 | 0.6 | 84.7*[fluorescence artefact?]
CCN1CCN(C(=S)c2ccc(Cl)cc2)CC1 | 86.7 | -23.1 | -2.3 | -3.7 | 8.5 | -1.7
CN1C(=O)c2c(sc3c2CCCC3)NC1c1ccccc1O (stereo not given) | 60.9 | 77.8*[fluorescence artefact?] | · | 49.9 | -31.2 | 18.9
Cc1csc2ncc(C(=O)N3c4ccccc4CC3C)c(=O)n12 (stereo not given) | 120.4 | 87.3* | 3.0 | 2.9 | -11.7 | -6.3
Cc1cccn2c(=O)c3cc(C#N)c(=N)n(CC4CCCO4)c3nc12 (stereo not given) | 95.8 | -5.0 | -1.3 | · | · | -9.3
COc1cc(NC(=O)c2cccs2)c(C(=O)OCC(=O)NC(=O)NC(C)(C)C)cc1OC | 100.7 | 75.3* | -1.6 | 4.9 | -7.0 | 15.7
C/C=C(/C(=C/C)c1ccc(O)cc1)c1ccc(O)cc1 | 740.6* | 15.1 | · | · | · | 9.7
COc1ccc(CNCC(O)COCc2cccs2)cc1 (stereo not given) | 85.7 | 0.6 | · | 5.1 | 3.2 | -1.4
Cc1nc(N2CCC3(CC2)OCCO3)c2nnn(Cc3ccccc3F)c2n1 | 115.4 | -3.1 | -2.1 | 0.2 | -29.4 | 2.0
C=CCn1c(NS(=O)(=O)c2ccccc2)c(S(=O)(=O)c2ccc(C)cc2)c2nc3ccccc3nc21 | · | · | · | -9.8 | 95.7* | ·
Cc1nc2ccccc2n1CCc1nc2c3ccccc3nc(SCC(=O)NCc3ccco3)n2n1 | 194.1 | 7.1 | 15.7 | 6.6 | 15.7 | 48.2
COc1cc2c3nnc(-c4ccc(F)cc4)c-3cn(Cc3ccc(F)cc3)c2cc1OC | 481.1*[fluorescence artefact?] | 32.3 | 0.3 | -2.7 | 17.1 | 24.3
Nc1ccc(N2CCN(C(=O)c3ccco3)CC2)cc1 | 3.0 | 55.5*[fluorescence artefact?] | 4.5 | · | · | 84.8*[fluorescence artefact?]
Cn1c(=O)c2c(nc(CN3CCc4ccccc4C3)n2Cc2ccc(F)cc2)n(C)c1=O | 111.3 | -4.5 | 3.3 | · | · | -5.4
Cc1cccc(C(C)C)c1NC(=O)c1cccnc1 | 100.3 | -22.3 | -0.1 | 5.0 | -3.8 | -20.9
C=CCn1c(SCC(=O)Nc2ccccc2CC)nnc1-c1ccncc1 | 92.2 | 22.7 | -8.2 | -7.3 | -5.6 | 8.2
Cc1ccc2cc3c(NC(=O)C4CCCO4)nn(CC(C)C)c3nc2c1 (stereo not given) | 115.7 | -8.6 | -1.4 | 3.4 | 0.5 | -6.7
SMILES | ERa SRC1 pot | ERb coact inh | FAK blocker | Mac1 fbg enh | Mac1 fbg inh | ERa SRC1 inh
CCOC(=O)CSc1nc(C)c2ccccc2n1 | 104.6 | -5.2 | 1.4 | -2.0 | 13.7 | 0.4
COC(=O)c1ccc(S(=O)(=O)NCCSc2nnc3c4ccccc4n(C)c3n2)cc1 | 181.3 | -3.4 | · | -3.3 | -6.1 | -0.6
O=C(Nc1ccccc1OC(F)F)c1oc2ccccc2c1COc1ccccc1 | · | · | · | -4.0 | 8.5 | ·
O=C1c2ccccc2-c2c1cccc2C(=O)N1CCOCC1 | 110.2 | 55.5*[fluorescence artefact?] | 1.2 | · | · | -2.8
Cc1ccc(CNC(=O)c2cc3c(=O)n(C)c4ccccc4c3n2C)cc1 | 290.9*[fluorescence artefact?] | 42.3 | -22.6 | 32.9 | -3.5 | 38.6
Nc1ccc(-c2nc3ccc(-c4nc5ccccc5o4)cc3[nH]2)cc1 | · | · | 3.8 | -6.3 | 17.5 | ·
Cc1cccc(S(=O)(=O)C(C#N)c2nc3ccccc3nc2N2CCOCC2)c1 (stereo not given) | 121.1 | -1.2 | -2.7 | -0.4 | 57.5* | -3.6
CC(C)c1ccc(NC(=O)CSc2nc3c(c(=O)[nH]2)CCC3)cc1 | 120.2 | 4.9 | · | -2.7 | -35.9 | 100.2*[fluorescence artefact?]
CC(=O)c1cccc(NC(=O)CN2C(=O)NC3(CCCCCCC3)C2=O)c1 | 68.6 | 31.2 | 3.5 | 5.4 | -9.2 | 56.6*
CSc1nc(NCc2ccco2)c2ccccc2n1 | 98.1 | 3.6 | 15.5 | -4.3 | -26.2 | 54.5*
O=C(O)CCC(=O)N1CCc2cc(S(=O)(=O)Nc3ccc4c(c3)OCCO4)ccc21 | 108.1 | -6.0 | 1.9 | 0.8 | -4.5 | -2.6
CCCn1c(=NC(C)=O)c(C#N)cc2c(=O)n3cccc(C)c3nc21 | 58.8 | 47.0 | 3.1 | · | · | 53.7*[fluorescence artefact?]
Nc1ccc2nc(-c3cc(Cl)c(N)c(Cl)c3)[nH]c2c1 | 3.6 | 47.4 | 9.4 | · | · | 95.4*[fluorescence artefact?]
Cc1cccc(C(=O)N=c2c(C#N)cc3c(=O)n4cccc(C)c4nc3n2Cc2ccco2)c1 | 150.2 | 30.0 | 10.7 | 81.5 | -17.5 | 29.7
O=C(NCc1ccco1)c1cc2ccccc2c(=O)o1 | 67.3 | 47.4 | 10.2 | -0.1 | 1.9 | 57.1*
COC(=O)CSc1nc2ccccc2nc1SCC(=O)OC | 77.6 | -26.0 | 2.6 | · | · | -24.2
Fc1ccc(NC(=S)Nc2ccccc2OC(F)F)cc1Cl | · | · | · | -10.3 | 100.6* | ·
O=C(CCSCCC(=O)NCc1ccco1)NCc1ccco1 | 92.8 | 56.8*[fluorescence artefact?] | 6.3 | 1.8 | -9.5 | 59.1*[fluorescence artefact?]
Cc1csc2ncc(C(=O)Nc3ccccc3Cl)c(=O)n12 | 238.6*[fluorescence artefact?] | 64.9*[fluorescence artefact?] | · | · | · | 58.4*[fluorescence artefact?]
CCN=C1NN=C(c2cc(C)n(Cc3ccco3)c2C)CS1 | · | · | · | 46.8 | 46.3 | ·
CN(C)c1ccc(/C=C/c2ccc3ccccc3[n+]2C)cc1 | · | · | · | -6.7 | 79.1* | ·
O=C(N/N=C/c1cccc([N+](=O)[O-])c1)c1cc2ccccc2o1 | · | · | · | 46.0 | -20.5 | ·
NC(=O)c1c(NC(=O)CSc2nnc(-c3ccco3)n2-c2ccccc2)sc2c1CCC2 | 28.3 | 82.2*[fluorescence artefact?] | · | 8.3 | 61.6 | 93.9*[fluorescence artefact?]
O=C(NCc1ccco1)c1cc(-c2ccncc2)nc2ccccc12 | 109.9 | -0.5 | -0.1 | 3.6 | -4.9 | -11.2
